The target of experiment [1] is human Phosphodiesterase 10 (PDE10), PDE10A (gene 10846) (UniProt Q9Y233). Briefly: NVS_ENZ_hPDE10: NovaScreen (NVS) Enzymatic Assay for human Phosphodiesterase 10 (PDE10) (AID 2283195). In a few lines:
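PDE10A, cell-free; 1 h incubation; fluorescence intensity + electrophoretic mobility shift separating substrate/product; DMSO = baseline; 25 uM duplicate primary, CRC up to 50 uM.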

For experiment [2], the target named is human Protein Tyrosine Phosphatase Non-receptor Type 1 (PTPN1), PTPN1 (gene 5770) (UniProt P18031). Nature of the experiment: NVS_ENZ_hPTPN1: NovaScreen (NVS) Enzymatic Assay for human Protein Tyrosine Phosphatase Non-receptor Type 1 (PTPN1) (AID 2283201). In a few lines: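 Cell-free fluorogenic-substrate activity assay on recombinant enzyme, read 1.33 h after dosing by fluorescence and electrophoretic mobility shift; loss of signal vs DMSO baseline. Primary screen in duplicate at 25 uM, hits then run in concentration-response up to 50 uM.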
Sequence of human Protein Tyrosine Phosphatase Non-receptor Type 1 (PTPN1), PTPN1 (gene 5770) (P18031 whole entry, looked up): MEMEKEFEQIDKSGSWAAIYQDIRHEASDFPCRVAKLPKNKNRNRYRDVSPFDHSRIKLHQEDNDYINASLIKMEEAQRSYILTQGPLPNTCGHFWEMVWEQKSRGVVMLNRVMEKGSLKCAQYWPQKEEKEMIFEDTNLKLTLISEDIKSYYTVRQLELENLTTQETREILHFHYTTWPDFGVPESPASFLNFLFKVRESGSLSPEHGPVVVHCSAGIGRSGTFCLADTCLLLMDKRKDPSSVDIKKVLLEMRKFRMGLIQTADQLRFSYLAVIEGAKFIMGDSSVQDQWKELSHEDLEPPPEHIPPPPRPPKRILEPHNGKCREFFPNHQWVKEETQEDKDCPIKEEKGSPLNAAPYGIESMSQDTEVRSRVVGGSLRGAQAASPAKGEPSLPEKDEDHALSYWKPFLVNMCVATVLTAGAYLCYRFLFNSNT

Experiment [3] has as its target Tyrosine-protein phosphatase non-receptor type 12 (Homo sapiens) (UniProt Q05209). Briefly: NVS_ENZ_hPTPN12: NovaScreen (NVS) Enzymatic Assay for human Protein Tyrosine Phosphatase Non-receptor Type 12 (PTPN12) (AID 2283204). In a few lines: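 Single-concentration duplicates (25 uM) preceded singleton concentration-response up to 50 uM for chemicals passing threshold. Cell-free recombinant PTPN12 activity was read 1.33 h after dosing via fluorescence after mobility-shift separation; loss of signal versus DMSO.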

Experiment [4] has as its target Tyrosine-protein phosphatase non-receptor type 11 (Homo sapiens) (UniProt Q06124). Nature of the experiment: NVS_ENZ_hPTPN11: NovaScreen (NVS) Enzymatic Assay for human Protein Tyrosine Phosphatase Non-receptor Type 11 (PTPN11) (AID 2283202). In a few lines:
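Recombinant human PTPN11 activity on a fluorescent substrate, with substrate/product separated by electrophoretic mobility shift; read 0.5 h after dosing, loss of signal vs DMSO. Duplicate 25 uM screen, then concentration-response up to 50 uM.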

Experiment [5] has as its target Tyrosine-protein phosphatase non-receptor type 14 (Homo sapiens) (UniProt Q15678). Briefly: NVS_ENZ_hPTPN14: NovaScreen (NVS) Enzymatic Assay for human Protein Tyrosine Phosphatase Non-receptor Type 14 (PTPN14) (AID 2283206). The procedure, abridged:
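Cell-free recombinant human PTPN14 with fluorescent substrate, read 0.5 h after dosing by fluorescence and electrophoretic mobility shift separating substrate from product. Primary screen at 25 uM in duplicate; hits run to 50 uM maximum; loss of signal versus DMSO.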

For experiment [6], the target named is human Phosphodiesterase 5 (PDE5), PDE5A (gene 8654) (UniProt O76074). Briefly: NVS_ENZ_hPDE5: NovaScreen (NVS) Enzymatic Assay for human Phosphodiesterase 5 (PDE5) (AID 2283194). The procedure, abridged:
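Recombinant human PDE5 with specific substrate, read 1 h after dosing by fluorescence with electrophoretic mobility-shift separation of substrate and product. Initial single-concentration duplicate screen at 25 uM, actives followed in concentration series; loss of activity versus DMSO.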

Experiment [7] deals with human Phosphoinositide 3-kinase alpha (PI3Ka), PIK3CA (gene 5290) (UniProt P42336). Briefly: NVS_ENZ_hPI3Ka: NovaScreen (NVS) Enzymatic Assay for human Phosphoinositide 3-kinase alpha (PI3Ka) (AID 2283196). The procedure, abridged:
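Duplicate single-point screen (25 uM), then singleton dose-response (max 50 uM) for compounds meeting the threshold. Cell-free kinase reaction, 1 h; fluorescent mobility-shift readout.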

Experiment [8] concerns the target Tyrosine-protein phosphatase non-receptor type 13 (Homo sapiens) (UniProt Q12923). Briefly: NVS_ENZ_hPTPN13: NovaScreen (NVS) Enzymatic Assay for human Protein Tyrosine Phosphatase Non-receptor Type 13 (PTPN13) (AID 2283205). The procedure, abridged: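 Cell-free assay of recombinant human PTPN13 with a fluorescent substrate, product separated by electrophoretic mobility shift and read 0.5 h after dosing. Primary screen at 25 uM in duplicate, then concentration-response up to 50 uM. Loss of signal fitted against DMSO.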

The target in experiment [9] is human Protein Tyrosine Phosphatase Receptor Type F (PTPRF), PTPRF (gene 5792) (UniProt P10586). Nature of the experiment: NVS_ENZ_hPTPRF: NovaScreen (NVS) Enzymatic Assay for human Protein Tyrosine Phosphatase Receptor Type F (PTPRF) (AID 2283213). The procedure, abridged:
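Cell-free fluorescence enzyme assay with recombinant protein and substrate; product separated by electrophoretic mobility shift. Read 1 h after dosing, single 25 uM duplicate screen, then concentration-response up to 50 uM; loss of signal vs DMSO.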

Experiment [10] addresses human Protein Tyrosine Phosphatase Receptor Type M (PTPRM), PTPRM (gene 5797) (UniProt P28827). Briefly: NVS_ENZ_hPTPRM: NovaScreen (NVS) Enzymatic Assay for human Protein Tyrosine Phosphatase Receptor Type M (PTPRM) (AID 2283215). The procedure, abridged: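 Cell-free recombinant PTPRM with fluorogenic substrate; product separated from substrate by electrophoretic mobility shift and read by fluorescence, 1.33 h after dosing. Primary screen single concentration (25 uM) in duplicate; actives retested in concentration series; loss of signal versus DMSO.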

Experiment [11] has as its target Serine/threonine-protein phosphatase PP1-alpha catalytic subunit (Homo sapiens) (UniProt P62136). Briefly: NVS_ENZ_hPPP1CA: NovaScreen (NVS) Enzymatic Assay for human Protein Phosphatase 1 Aatalytic subunit Alpha (PPP1CA) (AID 2283200). In a few lines: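 Recombinant enzyme activity read by fluorescence with electrophoretic mobility shift separating substrate from product, 1.33 h after dosing; loss of signal vs DMSO baseline. Primary screen in duplicate at 25 uM; actives retested in concentration-response up to 50 uM.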

The target of experiment [12] is human Protein Tyrosine Phosphatase Non-receptor Type 6 (PTPN6), PTPN6 (gene 5777) (UniProt P29350). Briefly: NVS_ENZ_hPTPN6: NovaScreen (NVS) Enzymatic Assay for human Protein Tyrosine Phosphatase Non-receptor Type 6 (PTPN6) (AID 2283210). The procedure, abridged: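 Cell-free assay with recombinant PTPN6 expressed in SF9 cells, fluorescent substrate, product separated from substrate by electrophoretic mobility shift; read 1.33 hours after dosing. Primary screen in duplicate at 25 uM, actives retested in concentration series; DMSO baseline.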

The target of experiment [13] is human Protein Phosphatase, Mg2+/Mn2+ Dependent 1A (PPM1A), PPM1A (gene 5494) (UniProt P35813). Nature of the experiment: NVS_ENZ_hPPM1A: NovaScreen (NVS) Enzymatic Assay for human Protein Phosphatase, Mg2+/Mn2+ Dependent 1A (PPM1A) (AID 2283198). The procedure, abridged:
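Cell-free recombinant PPM1A phosphatase assay with fluorescent substrate, read 1 h after dosing by electrophoretic mobility shift. Chemicals screened in duplicate at 25 uM, then in concentration-response up to 50 uM; loss of activity versus DMSO.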

For experiment [14], the target named is human Sirtuin 1 (SIRT1), SIRT1 (gene 23411) (UniProt Q96EB6). Briefly: NVS_ENZ_hSIRT1: NovaScreen (NVS) Enzymatic Assay for human Sirtuin 1 (SIRT1) (AID 2283219). The procedure, abridged: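 Cell-free recombinant SIRT1 with a fluorescent substrate; substrate and product separated by electrophoretic mobility shift and read by fluorescence intensity, 1 h after dosing. Primary screen at 25 uM in duplicate; hits re-run in concentration-response up to 50 uM, relative to DMSO.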

Experiment [15] deals with human SRC Proto-Oncogene, Non-receptor Tyrosine Kinase (SRC), SRC (gene 6714) (UniProt P12931). Briefly: NVS_ENZ_hSRC: NovaScreen (NVS) Enzymatic Assay for human SRC Proto-Oncogene, Non-receptor Tyrosine Kinase (SRC) (AID 2283223). The procedure, abridged: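 Cell-free kinase activity assay with fluorescent substrate, product separated by electrophoretic mobility shift, read 1 h after dosing. Duplicate single point at 25 uM, then concentration-response up to 50 uM; loss of signal versus DMSO.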
Sequence of human SRC Proto-Oncogene, Non-receptor Tyrosine Kinase (SRC), SRC (gene 6714) (P12931 whole entry, looked up): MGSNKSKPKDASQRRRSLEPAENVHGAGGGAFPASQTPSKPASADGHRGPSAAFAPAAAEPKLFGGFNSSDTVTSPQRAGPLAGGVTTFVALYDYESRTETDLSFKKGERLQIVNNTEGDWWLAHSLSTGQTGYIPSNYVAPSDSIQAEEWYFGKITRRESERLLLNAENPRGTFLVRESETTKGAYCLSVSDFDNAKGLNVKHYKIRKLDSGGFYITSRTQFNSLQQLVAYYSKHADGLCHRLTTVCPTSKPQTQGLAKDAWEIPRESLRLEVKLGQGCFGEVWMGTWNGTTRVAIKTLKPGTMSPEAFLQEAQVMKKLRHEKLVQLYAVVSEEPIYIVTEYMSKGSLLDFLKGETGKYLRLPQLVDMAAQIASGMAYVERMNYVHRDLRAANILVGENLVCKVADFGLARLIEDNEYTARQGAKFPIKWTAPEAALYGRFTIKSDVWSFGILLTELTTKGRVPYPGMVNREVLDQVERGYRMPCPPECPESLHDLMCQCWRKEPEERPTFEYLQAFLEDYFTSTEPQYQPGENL

Experiment [16] addresses human Protein Tyrosine Phosphatase Non-receptor Type 9 (PTPN9), PTPN9 (gene 5780) (UniProt P43378). Briefly: NVS_ENZ_hPTPN9: NovaScreen (NVS) Enzymatic Assay for human Protein Tyrosine Phosphatase Non-receptor Type 9 (PTPN9) (AID 2283209). The procedure, abridged: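 Sf9-expressed enzyme in a cell-free assay, fluorescence read 1.33 h after dosing with mobility-shift separation of substrate and product. Tested at 25 uM in duplicate, then up to 50 uM; signal loss versus DMSO.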

The target in experiment [17] is human Protein Tyrosine Phosphatase Receptor Type B (PTPRB), PTPRB (gene 5787) (UniProt P23467). Briefly: NVS_ENZ_hPTPRB: NovaScreen (NVS) Enzymatic Assay for human Protein Tyrosine Phosphatase Receptor Type B (PTPRB) (AID 2283211). In a few lines:
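Recombinant human PTPRB with a fluorescent substrate, product separated by electrophoretic mobility shift; read 1 h after dosing. Primary screen in duplicate at 25 uM; actives then retested in concentration series; loss of signal versus DMSO.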

Inconclusive results are not listed. The source made the active and inactive calls. How the source made its calls: active means hit-call score of the fitted dose curve at least 0.9, where 1 is the maximum; inconclusive means response in the unintended direction; inactive means score below 0.9.

Sequence of human Phosphoinositide 3-kinase alpha (PI3Ka), PIK3CA (gene 5290) (P42336 whole entry, looked up): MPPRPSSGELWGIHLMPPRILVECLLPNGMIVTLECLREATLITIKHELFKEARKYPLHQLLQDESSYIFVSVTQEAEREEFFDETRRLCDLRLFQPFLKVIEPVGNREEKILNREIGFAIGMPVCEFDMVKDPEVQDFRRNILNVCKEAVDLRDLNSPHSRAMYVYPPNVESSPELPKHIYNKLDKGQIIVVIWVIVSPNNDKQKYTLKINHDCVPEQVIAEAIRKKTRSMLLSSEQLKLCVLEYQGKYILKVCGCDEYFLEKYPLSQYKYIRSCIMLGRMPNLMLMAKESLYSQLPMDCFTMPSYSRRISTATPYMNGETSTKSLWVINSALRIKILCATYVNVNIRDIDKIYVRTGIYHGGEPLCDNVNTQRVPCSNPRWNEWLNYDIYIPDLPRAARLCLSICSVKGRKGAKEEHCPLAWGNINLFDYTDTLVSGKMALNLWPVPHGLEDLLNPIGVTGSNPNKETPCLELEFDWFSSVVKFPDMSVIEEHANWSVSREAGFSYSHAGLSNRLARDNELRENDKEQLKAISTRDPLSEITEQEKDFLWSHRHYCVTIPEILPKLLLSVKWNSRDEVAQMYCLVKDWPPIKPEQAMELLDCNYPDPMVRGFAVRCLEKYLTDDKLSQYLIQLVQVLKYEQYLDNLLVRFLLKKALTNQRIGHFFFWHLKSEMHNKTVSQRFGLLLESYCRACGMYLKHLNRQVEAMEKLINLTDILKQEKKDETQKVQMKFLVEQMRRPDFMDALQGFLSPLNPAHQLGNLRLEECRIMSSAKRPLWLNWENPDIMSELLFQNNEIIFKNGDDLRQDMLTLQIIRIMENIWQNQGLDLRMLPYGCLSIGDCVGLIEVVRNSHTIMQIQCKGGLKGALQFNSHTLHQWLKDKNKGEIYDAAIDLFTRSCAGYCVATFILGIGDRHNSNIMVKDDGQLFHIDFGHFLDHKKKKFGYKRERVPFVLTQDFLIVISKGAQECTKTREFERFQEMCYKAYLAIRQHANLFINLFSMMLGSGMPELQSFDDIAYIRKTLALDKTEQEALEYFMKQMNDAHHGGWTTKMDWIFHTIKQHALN
Sequence of Tyrosine-protein phosphatase non-receptor type 11 (Homo sapiens) (Q06124 whole entry, looked up): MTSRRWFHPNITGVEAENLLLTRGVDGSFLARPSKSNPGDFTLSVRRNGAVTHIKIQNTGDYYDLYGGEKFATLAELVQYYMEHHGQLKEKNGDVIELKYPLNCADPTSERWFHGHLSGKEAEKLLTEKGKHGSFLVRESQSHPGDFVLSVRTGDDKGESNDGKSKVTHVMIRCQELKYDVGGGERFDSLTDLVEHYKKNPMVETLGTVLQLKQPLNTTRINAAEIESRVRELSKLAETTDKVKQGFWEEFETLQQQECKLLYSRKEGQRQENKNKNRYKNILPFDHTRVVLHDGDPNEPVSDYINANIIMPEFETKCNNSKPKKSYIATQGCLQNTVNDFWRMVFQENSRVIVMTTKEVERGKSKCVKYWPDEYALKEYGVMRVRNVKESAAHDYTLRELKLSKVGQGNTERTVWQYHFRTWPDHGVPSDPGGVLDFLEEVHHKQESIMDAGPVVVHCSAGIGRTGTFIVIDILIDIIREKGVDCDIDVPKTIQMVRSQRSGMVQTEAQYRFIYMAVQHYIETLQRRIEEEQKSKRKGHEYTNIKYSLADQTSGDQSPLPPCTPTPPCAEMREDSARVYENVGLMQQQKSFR
Sequence of human Phosphodiesterase 10 (PDE10), PDE10A (gene 10846) (Q9Y233 whole entry, looked up): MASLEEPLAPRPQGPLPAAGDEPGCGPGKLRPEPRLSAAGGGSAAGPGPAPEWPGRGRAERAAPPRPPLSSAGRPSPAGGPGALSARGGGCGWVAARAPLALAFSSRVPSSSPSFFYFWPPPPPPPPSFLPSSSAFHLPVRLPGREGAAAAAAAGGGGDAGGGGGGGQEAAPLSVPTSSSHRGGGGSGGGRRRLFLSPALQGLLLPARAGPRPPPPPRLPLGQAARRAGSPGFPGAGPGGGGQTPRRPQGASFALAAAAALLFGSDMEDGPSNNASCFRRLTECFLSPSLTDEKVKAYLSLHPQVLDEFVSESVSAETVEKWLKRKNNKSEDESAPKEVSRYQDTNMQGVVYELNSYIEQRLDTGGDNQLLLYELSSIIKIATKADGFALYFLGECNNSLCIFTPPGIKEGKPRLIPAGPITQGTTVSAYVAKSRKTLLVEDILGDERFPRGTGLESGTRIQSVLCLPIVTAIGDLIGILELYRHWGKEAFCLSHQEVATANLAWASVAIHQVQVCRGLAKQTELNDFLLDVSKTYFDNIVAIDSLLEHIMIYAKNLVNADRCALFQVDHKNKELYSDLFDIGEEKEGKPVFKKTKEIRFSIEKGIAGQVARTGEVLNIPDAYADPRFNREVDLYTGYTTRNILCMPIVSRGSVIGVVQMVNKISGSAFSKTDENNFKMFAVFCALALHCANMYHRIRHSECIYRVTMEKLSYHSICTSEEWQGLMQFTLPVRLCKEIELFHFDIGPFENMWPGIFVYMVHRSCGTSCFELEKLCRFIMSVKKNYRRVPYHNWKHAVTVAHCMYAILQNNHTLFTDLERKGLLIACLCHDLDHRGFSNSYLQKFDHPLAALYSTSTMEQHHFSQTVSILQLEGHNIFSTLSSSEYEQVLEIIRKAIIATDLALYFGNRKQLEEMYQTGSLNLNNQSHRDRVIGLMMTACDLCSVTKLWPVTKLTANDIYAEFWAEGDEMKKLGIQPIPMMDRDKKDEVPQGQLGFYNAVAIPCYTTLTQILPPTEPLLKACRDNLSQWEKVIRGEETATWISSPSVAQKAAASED
Sequence of human Protein Phosphatase, Mg2+/Mn2+ Dependent 1A (PPM1A), PPM1A (gene 5494) (P35813 whole entry, looked up): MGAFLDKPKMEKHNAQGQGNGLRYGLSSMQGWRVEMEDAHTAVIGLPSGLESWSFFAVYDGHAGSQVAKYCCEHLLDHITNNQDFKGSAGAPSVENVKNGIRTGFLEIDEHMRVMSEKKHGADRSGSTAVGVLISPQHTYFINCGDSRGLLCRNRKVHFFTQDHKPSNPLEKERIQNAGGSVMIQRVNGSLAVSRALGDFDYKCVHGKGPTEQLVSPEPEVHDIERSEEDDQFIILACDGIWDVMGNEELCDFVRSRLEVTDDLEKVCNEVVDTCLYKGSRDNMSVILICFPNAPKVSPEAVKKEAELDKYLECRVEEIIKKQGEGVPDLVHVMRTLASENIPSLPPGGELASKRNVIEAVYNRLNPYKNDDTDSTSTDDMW
Sequence of human Protein Tyrosine Phosphatase Non-receptor Type 9 (PTPN9), PTPN9 (gene 5780) (P43378 whole entry, looked up): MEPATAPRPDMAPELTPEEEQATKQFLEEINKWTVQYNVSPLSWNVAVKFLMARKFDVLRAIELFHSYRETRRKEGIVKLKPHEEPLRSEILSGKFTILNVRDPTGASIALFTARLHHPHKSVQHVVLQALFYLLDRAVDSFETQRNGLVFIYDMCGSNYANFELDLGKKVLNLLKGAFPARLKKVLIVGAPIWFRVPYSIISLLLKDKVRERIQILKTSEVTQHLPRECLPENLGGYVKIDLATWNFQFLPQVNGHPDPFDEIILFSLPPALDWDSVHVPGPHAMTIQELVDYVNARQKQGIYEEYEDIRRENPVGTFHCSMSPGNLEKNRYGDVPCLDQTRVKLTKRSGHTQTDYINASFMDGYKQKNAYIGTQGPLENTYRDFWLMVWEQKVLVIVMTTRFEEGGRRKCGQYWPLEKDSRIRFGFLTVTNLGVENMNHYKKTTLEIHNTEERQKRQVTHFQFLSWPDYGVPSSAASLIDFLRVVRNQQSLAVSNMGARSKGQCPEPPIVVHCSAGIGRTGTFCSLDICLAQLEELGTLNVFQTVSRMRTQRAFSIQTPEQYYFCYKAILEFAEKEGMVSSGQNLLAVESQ
Sequence of Serine/threonine-protein phosphatase PP1-alpha catalytic subunit (Homo sapiens) (P62136 whole entry, looked up): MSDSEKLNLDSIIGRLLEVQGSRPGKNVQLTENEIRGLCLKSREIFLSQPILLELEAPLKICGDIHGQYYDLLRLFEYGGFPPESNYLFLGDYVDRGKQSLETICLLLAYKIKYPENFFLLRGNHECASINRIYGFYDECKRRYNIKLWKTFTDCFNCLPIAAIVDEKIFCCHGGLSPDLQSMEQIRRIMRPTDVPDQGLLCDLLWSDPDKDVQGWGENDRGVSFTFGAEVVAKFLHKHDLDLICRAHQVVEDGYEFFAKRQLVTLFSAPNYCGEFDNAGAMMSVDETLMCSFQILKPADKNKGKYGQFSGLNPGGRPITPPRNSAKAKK

As for `C/C=C/C=C/C(=O)O`, the result in [1] was inactive.

Take `NCCOCCOCCN`: the outcome in experiment [2] was inactive. As to `O=C(NS(=O)(=O)/C=C/c1cccs1)c1ccc(F)cc1Br`, the call in experiment [2] and in experiment [3] was inactive. On to `CC(C)NCC(O)c1ccc(O)c(O)c1` (stereo not drawn), for which the call in [4] and in experiment [5] was inactive. In the case of `CN(C)CCCN(C)CCCN(C)C`, the outcome in experiment [1] was inactive. In the case of `COc1ccc(OC(F)(F)F)cc1CN[C@H]1CCCN[C@H]1c1ccccc1`, the result in experiment [6], in [1], in experiment [7], in [8], in experiment [5] and in experiment [9] was inactive. Moreover, in [10], the compound was called inactive. As to `CN(C)C(=O)NC1(c2ccccc2)CCN(CC[C@@]2(c3ccc(F)c(F)c3)CN(C(=O)c3ccccc3)CCO2)CC1`, the AC50 in experiment [6] is 40 µM (active). Also, the compound was called inactive in experiment [7], in [11], in experiment [4] and in experiment [12]. Regarding `CC1(C)C(=O)NC(=O)N1CO`, the compound was called inactive in experiment [6].

Consider `CSc1ccc(Oc2ccc(S(N)(=O)=O)cc2CN(C)C)cc1C`, for which the call in experiment [13] was inactive. For the compound `CCCCOC(=O)CCCCC(=O)OCCCC`, the compound was classed as inactive in [1], in experiment [8] and in experiment [10]. For the compound `CC(C)(O)c1ccc(CNC(=O)c2cccnc2Oc2ccc(F)cc2)cc1`, the outcome in experiment [6], in [1] and in experiment [14] was inactive. Turning to `CC(=O)OC1CC(C)OC(C)O1` (stereo not drawn), the result in experiment [13] was inactive. Take `Oc1ccccc1O`: the call in experiment [6] was inactive.

As to `CCCCCCCCCCCCCCCCO`, the compound was classed as inactive in [13]. With `CS(=O)(=O)c1ccc([C@@H](C[C@H]2CCC(=O)C2)C(=O)Nc2cnccn2)cc1Cl`, in [6], the concentration at half-maximal activity (AC50) was 23.3 µM (active). For the compound `O=C1c2c(O)cccc2Cc2cccc(O)c21`, in [7], the compound was classed as inactive.

With `CCc1cc(C2=C(C(=O)O)N(c3ccccc3C(F)(F)F)S(=O)(=O)c3ccccc32)cc2c1OCO2`, the result in experiment [6] and in experiment [1] was inactive. As for `CCCCC(CC)COP(=O)(OCC(CC)CCCC)OCC(CC)CCCC` (stereo not drawn), in experiment [2], the compound was called inactive. For `Cc1ccc(C(C)(C)C)c(O)c1`, the outcome in experiment [13] was inactive. On to `CCCCc1nc2cccnc2n1Cc1ccc(-c2ccccc2-c2nnn[nH]2)cc1`, for which the AC50 was 11.3 µM (active) in [6] and 13 µM (active) in experiment [1]. Besides, the outcome in [15] was inactive. Consider `CC(N)=O`, for which, in experiment [6], the compound was classed as inactive. As to `CCN(CC)CCOc1ccc(C(=C(Cl)c2ccccc2)c2ccccc2)cc1`, the result in experiment [4] was inactive. As for `O=C(Oc1ccccc1)c1cccc(C(=O)Oc2ccccc2)c1`, the call in experiment [16] was inactive. Same read-out and setting: the same measure for `O=C(O)CC(O)(CC(=O)O)C(=O)O`: “inactive”. As to `CCCCC(CC)CO` (stereo not drawn), the compound was called inactive in experiment [17]. Take `CN(C)C(=O)NC1(c2ccccc2)CCN(CCC[C@]2(c3ccc(Cl)c(Cl)c3)CCCN(C(=O)c3ccccc3)C2)CC1`: the result in experiment [9] was inactive. As to `O=C1NC(=O)C(c2ccccc2)(c2ccccc2)N1`, the result in experiment [10] was inactive. On to `CCCCCCCCCCCCCCOS(=O)(=O)O`, for which the AC50 in [15] was 37.1 µM (active). `CC(=O)O`: the compound was called inactive in experiment [15].

For the origin of these results see PubChem BioAssay (EPA / NIEHS).
